About 83,000 compounds went through this panel and 20% of them were active in at least one assay; those are over-represented in the sample as a whole.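 The endpoint reported here, percent growth, reads 100 for growth as untreated, 0 for no net growth and -100 for all cells dead.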
What was measured:
Experiment in all cases: NCI-60 one-dose screen, 48 h (100 = growth as untreated, 0 = no growth, -100 = all killed)
Conditions in all cases: 10 µM unless noted; active = growth percent below 10; inactive = the rest
HCT-15 colon = system: HCT-15 colon
HT29 colon = system: HT29 colon
SNB-75 CNS = system: SNB-75 CNS
SNB-19 CNS = system: SNB-19 CNS
PC-3 prostate = system: PC-3 prostate
SK-MEL-5 melanoma = system: SK-MEL-5 melanoma
UACC-62 melanoma = system: UACC-62 melanoma
LOX IMVI melanoma = system: LOX IMVI melanoma
SK-MEL-28 melanoma = system: SK-MEL-28 melanoma
U251 CNS = system: U251 CNS

Measured: growth

Cn1c(O)c(N=NC(=O)c2cc(-c3ccccc3)on2)c2ccccc21
inactive: HCT-15 colon 101% | HT29 colon 105% | SNB-75 CNS 58.5% | SNB-19 CNS 98.2% | PC-3 prostate 103% | SK-MEL-5 melanoma 99.3% | UACC-62 melanoma 98.9% | LOX IMVI melanoma 92.2% | SK-MEL-28 melanoma 107%

COc1ccc(-c2nc3cc(C(=O)Nc4cc(OC)c(OC)c(OC)c4)ccc3n2C2CCCCC2)cc1
inactive: HCT-15 colon 80.2% | HT29 colon 102% | SNB-75 CNS 82% | SNB-19 CNS 98.1% | U251 CNS 96.6% | UACC-62 melanoma 80.2% | LOX IMVI melanoma 95.5% | SK-MEL-28 melanoma 97%

COc1cc(/C=C/C(=O)c2ccc(O)c(CN3CCN(c4cc5c(cc4F)c(=O)c(C(=O)O)cn5C4CC4)CC3)c2)cc(OC)c1OC
inactive: HCT-15 colon 19.3% | HT29 colon 10.3% | SNB-75 CNS 57.7% | SNB-19 CNS 75.7% | PC-3 prostate 47.1% | SK-MEL-5 melanoma 64% | UACC-62 melanoma 59.9% | LOX IMVI melanoma 20.7% | SK-MEL-28 melanoma 59.3%

N#Cc1c(-c2ccc(Cl)cc2)nc(N=Nc2c(O)[nH]c3ccc(Cl)cc23)nc1N1CCOCC1
inactive: HCT-15 colon 100% | HT29 colon 107% | SNB-75 CNS 68.7% | SNB-19 CNS 101% | PC-3 prostate 99.2% | SK-MEL-5 melanoma 97.3% | UACC-62 melanoma 93.7% | LOX IMVI melanoma 83.2% | SK-MEL-28 melanoma 101%

CN(C)[C@@H]1C(=O)C(C(=O)NCc2nc3[nH]cnc(=S)c3[nH]2)=C(O)[C@@]2(O)C(=O)C3=C(O)c4c(O)cccc4[C@@](C)(O)[C@H]3C[C@@H]12
inactive: HCT-15 colon 76.7% | HT29 colon 64.3% | SNB-75 CNS 61.8% | SNB-19 CNS 84.1% | U251 CNS 96% | LOX IMVI melanoma 12.4% | SK-MEL-28 melanoma 118%

N#CCCN=Nc1c(O)[nH]c2ccc(F)cc12
inactive: HCT-15 colon 101% | HT29 colon 110% | SNB-75 CNS 62.7% | SNB-19 CNS 101% | PC-3 prostate 95.2% | SK-MEL-5 melanoma 99.5% | UACC-62 melanoma 102% | LOX IMVI melanoma 94.5% | SK-MEL-28 melanoma 107%

O=C1Nc2ccc(Br)cc2C12Oc1ccccc1C1CC(c3ccc(F)cc3)=NN12 (stereo unspecified)
inactive: HCT-15 colon 79.9% | HT29 colon 93.7% | SNB-75 CNS 86% | SNB-19 CNS 90.6% | U251 CNS 90.9% | UACC-62 melanoma 84.6% | LOX IMVI melanoma 91.9% | SK-MEL-28 melanoma 105%

O=S(=O)(Nc1ccc(OC(F)F)cc1)c1ccc(-c2cnc(C3CC3)o2)cc1
inactive: HCT-15 colon 38.4% | HT29 colon 55.6% | SNB-75 CNS 42.7% | SNB-19 CNS 75.8% | PC-3 prostate 67.6% | SK-MEL-5 melanoma 57.7% | UACC-62 melanoma 44% | LOX IMVI melanoma 72% | SK-MEL-28 melanoma 85.3%

O=C(N/N=C/c1c[nH]c2ccccc12)c1cc(-c2ccccc2)on1
inactive: HCT-15 colon 71.2% | HT29 colon 102% | SNB-75 CNS 67% | SNB-19 CNS 89.8% | PC-3 prostate 88% | SK-MEL-5 melanoma 91.3% | UACC-62 melanoma 62.8% | LOX IMVI melanoma 56.3% | SK-MEL-28 melanoma 106%

COC(=O)[C@]12CCC(C)(C)C[C@H]1[C@H]1C(=O)C[C@@H]3[C@@]4(C)c5c([nH]c6ccccc6c5=O)C(C)(C)[C@@H]4CC[C@@]3(C)[C@]1(C)CC2
inactive: HCT-15 colon 46.5% | HT29 colon 45.4% | SNB-75 CNS 65% | SNB-19 CNS 75.3% | PC-3 prostate 36.6% | SK-MEL-5 melanoma 12.4% | UACC-62 melanoma 54.5% | LOX IMVI melanoma 58.3% | SK-MEL-28 melanoma 68%

N#C/C(=C\c1ccc(-c2ccc(Cl)c(Cl)c2)o1)c1nc(-c2ccco2)cs1
inactive: HCT-15 colon 34.6% | HT29 colon 88% | SNB-75 CNS 70.7% | SNB-19 CNS 100% | PC-3 prostate 95.8% | SK-MEL-5 melanoma 70.5% | UACC-62 melanoma 78.3% | LOX IMVI melanoma 93.9% | SK-MEL-28 melanoma 114%

O=S(=O)(Nc1ccc(I)cc1F)c1ccc(-c2cnc(C3CC3)o2)cc1
inactive: HCT-15 colon 25.5% | HT29 colon 15.9% | SNB-75 CNS 15.4% | SNB-19 CNS 62.8% | PC-3 prostate 68% | SK-MEL-5 melanoma 62.8% | UACC-62 melanoma 32.8% | LOX IMVI melanoma 52.5% | SK-MEL-28 melanoma 61.7%

Cn1cc(-c2nonc2-c2c[nH]c3ccccc23)c2cccnc21
inactive: HCT-15 colon 23.5% | HT29 colon 12.4% | SNB-75 CNS 21.2% | SNB-19 CNS 46.4% | U251 CNS 26% | UACC-62 melanoma 41.5% | LOX IMVI melanoma 43% | SK-MEL-28 melanoma 61.5%

COc1ccc(-c2nc3ccc(-c4nc5ccc(N6CCN(c7ccncc7)CC6)cc5[nH]4)cc3[nH]2)cc1OC
inactive: HCT-15 colon 88.7% | HT29 colon 22.6% | SNB-75 CNS 52.8% | SNB-19 CNS 40.9% | PC-3 prostate 54.8% | SK-MEL-5 melanoma 14.1% | UACC-62 melanoma 17.5% | LOX IMVI melanoma 16.9% | SK-MEL-28 melanoma 19.1%

Source: PubChem BioAssay (NCI)
